# Screening data from PubChem.
# Rows were chosen to be rich in hits. Some 2.6% of all compounds tested hit in one or more screens of this group.
# p53ts 32C kill: qHTS Screen for Compounds that Selectively Target Cancer Cells with p53 Mutations: Cytotoxicity of p53ts Cells at the Permissive Temperature. H1299-p53A138V at 32C, ATP luminescence viability, 24 h. Potency, µM (series often up to 46.1 µM), for inactives: at the top dose activity change, negative = cytotoxicity, usual class: cytotoxic. 130,000 tested, 0.93% active. AID 924, 2007;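 further: 0% = DMSO and -100% = full killing by reference compound; nearly all actives have a fitted effect of over 55% in size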
#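 ATP-content luminescence (ATPlite) read-out after 24 h compound exposure at 32C in H1299-p53A138V cells (600/well). Tested up to 46 uM. Normalized to DMSO (0%) and 100 uM tamoxifen (100% killing); Hill-fit AC50.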
# FLuc inh: qHTS Assay for Inhibitors of Firefly Luciferase; Potency, µM (highest dose often 57.1 µM), for the others: at the top dose activity change, negative = inhibition, actives largely listed as inhibitors; AID 411, 2009; purified firefly luciferase, luminescence, 8 min; Luciferin 4-monooxygenase (Photinus pyralis), P08659; 72,000 tested, 2.2% active; further: nearly all actives have a fitted effect of over 40% in size
# Target sequence (P08659 whole entry, looked up): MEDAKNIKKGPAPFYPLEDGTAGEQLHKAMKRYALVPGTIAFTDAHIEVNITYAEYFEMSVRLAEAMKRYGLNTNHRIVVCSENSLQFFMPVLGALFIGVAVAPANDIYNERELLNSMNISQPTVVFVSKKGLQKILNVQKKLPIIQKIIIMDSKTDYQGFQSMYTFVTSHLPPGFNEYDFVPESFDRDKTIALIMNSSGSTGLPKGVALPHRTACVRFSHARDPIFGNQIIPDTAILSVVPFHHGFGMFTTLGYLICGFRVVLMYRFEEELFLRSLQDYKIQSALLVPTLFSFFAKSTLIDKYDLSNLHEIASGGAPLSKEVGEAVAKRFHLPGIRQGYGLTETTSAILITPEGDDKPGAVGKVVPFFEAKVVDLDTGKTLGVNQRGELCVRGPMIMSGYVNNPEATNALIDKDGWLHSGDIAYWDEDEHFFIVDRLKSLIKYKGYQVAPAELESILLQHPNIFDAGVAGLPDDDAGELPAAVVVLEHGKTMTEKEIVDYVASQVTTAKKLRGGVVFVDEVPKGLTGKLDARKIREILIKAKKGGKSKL
#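 Luminescence read-out after 8 min at room temperature; enzyme reaction used luciferin plus 10 uM ATP (linear range) in imidazole buffer pH 7.2 with KCl, MgCl2, Tween 20 and BSA. Each sample was run as a titration.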
# p53ts 39C tox: qHTS Screen for Compounds that Selectively Target Cancer Cells with p53 Mutations: Cytotoxicity of p53ts Cells at the Nonpermissive Temperature. H1299-p53A138V viability at 39C, ATP luminescence, 24 h. 130,000 tested, 1.5% active. Potency, µM (top dose mostly 46.1 µM), for the others: at the top dose activity change, negative = cell killing, usual class: cytotoxic; further: nearly all actives have a fitted effect of over 55% in size
# The depositor's hits bear a star; ? = inconclusive; · = not tested or not shown; [ ] = dose if it differs, or a comment. The call rests on the fitted dose curve; in most records, active means well fitted curve in the direction sought with a large enough effect; inconclusive means small, poorly fitted or top-dose-only effect, or another doubt; inactive means no such curve, though single readings can be large; an effect the other way counts as inactive or inconclusive. Unless noted, on the % scale 0 is the no-effect control and ±100 the full control effect; potency means the concentration at half of the fitted maximal effect.
SMILES,p53ts 32C kill,FLuc inh,p53ts 39C tox
COc1ccc(-c2noc(COc3ccc(Br)cc3C)n2)cc1OC,0%,·,-10%
CCSc1ncc(Cl)c(C(=O)Nc2nc3ccc(OC)cc3s2)n1,0%,·,9%
CCc1ccc(OCC(=O)Nc2ccc(Cl)c(-c3nc4ncccc4o3)c2)cc1,-1%,·,-10%
Cc1cccc(Nc2nc(-c3cccs3)cs2)n1,?,·,-20%
O=C(O)COc1cccc(-c2ocnc2-c2nc(-c3ccccc3)c(-c3ccccc3)o2)c1,9%,-11%,-2%
CCOC(=O)CCN1C(=O)[C@H]2[C@H]3[C@H](O)[C@H](O)C/C(=N/OC[C@@H](O)COCc4ccco4)[C@H]3CC[C@@H]2C1=O,10%[9.22 µM],2%[11.4 µM],2%[9.22 µM]
COc1ccccc1NC(=O)CN1C(=O)C2(SCC(=O)N2c2ccc(C)c(C)c2)c2ccccc21 (centres undefined),18%,·,7%
Oc1ccccc1-c1nnc(COc2ccccc2)o1,-11%,-19%,-22%
CC(C)(C)c1ccc(-c2nc(C#N)c(NCc3ccncc3)o2)cc1,-5%,20µM*,-8%
Cc1cccc(CN2C(=O)c3ccccc3S(=O)(=O)c3ccc(C(=O)NCCC4=CCCCC4)cc32)c1,18%,·,-10%
Cc1cccc(-n2nnc(-c3nc(-c4ccccc4)no3)c2N)c1C,5%,·,-6%
Cc1ccc(NC(=O)CSc2nncn3c2cc2sccc23)cc1F,-28%,·,-59%
CCCNC(=O)c1ccc(Cn2c(=O)c3cccn3c3cccnc32)cc1,0%,·,22%
CCCSc1ncnc2c1oc1ccccc12,0%,-6%,-7%
Cc1ccc2nc(COc3ccccc3NC(=O)c3ccc(F)cc3)cc(=O)n2c1,-3%,·,-13%
CCN1CCN(Cc2ccc(NC(=O)Nc3ccc(OC)cc3)cc2)CC1,-19%,-15%,-9%
COc1cccc(C(=O)Nc2ccc(NC(=O)C(C)C)nc2)c1,-15%,-12%,-20%
O=C(Nc1cccc(Cl)c1)c1ccc2nc(CCc3ccccc3)oc2c1,-5%,·,-15%
COc1ccc(C2N3CC4(C)CN2CC(c2ccccc2)(C3)C4=O)cc1 (centres undefined),-7%,·,-15%
Cc1noc(C)c1C(=O)N1CCC2(CCCN(c3ccncc3)C2)CC1,-5%,-1%[11.4 µM],0%
O=C1c2[nH]nc(-c3ccccc3O)c2C(c2cccc(OCc3ccccc3)c2)N1CCCO (centres undefined),21%,·,?
C=CCSc1nnc(-c2ccc(Cl)cc2Cl)o1,?,7.9µM*,-24%
CSc1ccc(CCNC(=O)CCc2c(C)nc3c4cccnc4nn3c2C)cc1,-2%,·,-20%
Cc1cccc(NC(=O)C(c2ccccc2)N2Cc3ccccc3C2=O)c1C (centres undefined),-2%,·,·
COc1ccc(C2CC(c3cccs3)=Nc3ccccc3S2)cc1 (centres undefined),25µM*,·,47%
SMILES,p53ts 32C kill,FLuc inh,p53ts 39C tox
CCOc1ccccc1CNC(=O)C1CCN(c2nnc(-n3c(C)ccc3C)s2)CC1,-1%,·,8%
CCOC(=O)c1c(C)nc2c3ccccc3ccn12,?,10µM*,?
O=C(Nc1ccccc1F)c1nc(S(=O)(=O)Cc2ccccc2F)ncc1Cl,?,·,4µM*
CC1(C)Cc2c(sc(NC(=O)c3ccc(Br)o3)c2C#N)CO1,·,10µM*,·
O=C(CS(=O)(=O)Cc1ccccc1)N1CCN(Cc2ccc3c(c2)OCO3)CC1,13µM*,-18%,13µM*
O=C(NC1CC1)c1cccc(Nc2ccc(-c3ccc4c(c3)OCCO4)nn2)c1,20µM*,2µM*,10µM*
O=C(Nc1nc(-c2ccc(Cl)s2)cs1)c1cccs1,?,-22%,?
O=C(CN1CCCCCC1)OCCN=C1NS(=O)(=O)c2ccccc21,-3%,-1%,12%
COc1ccc(NC(=O)C(=O)c2cc(C)n(-c3ccc(C)cc3)c2C)cc1Cl,12%,·,-3%
CCN1CCN(c2ncnc3c2cnn3-c2ccc(C)cc2)CC1,-17%,·,?
CN(C)CCCNc1cc(N2CCN(C3CCCCC3)CC2)c2noc3c2c1C(=O)c1ccccc1-3,-12%,·,20µM*
CCNc1ncc2nc(-c3cc(F)cc(F)c3)c(=O)n(CCOC)c2n1,-1%,2%[11.4 µM],-5%
Cc1cc(C)c(NC(=O)Cn2nnc3sc4c(c3c2=O)CCC(C(C)(C)C)C4)c(C)c1 (centres undefined),?,·,13µM*
N#Cc1cc2c(nc1SCC(=O)NCc1ccc3c(c1)OCO3)CCCCC2,5%,3%,-8%
CCN1C(C(=O)c2ccccc2)=C(OC(=O)c2ccc(Cl)cc2)c2ccccc2S1(=O)=O,27%,·,-35%
Fc1ccccc1CSc1ncnc2c1oc1ccccc12,13µM*,13µM*,13µM*
COc1cc(OC)c(NC(=O)C(CC(C)C)N2Cc3ccccc3C2=O)cc1Cl (centres undefined),0%,·,·
COc1ccc2[nH]c3nc(SC(C)C)nnc3c2c1,16µM*,1.6µM*,10µM*
O=C(NCC1CCCO1)c1ccc(C(=O)NCC2CCCO2)cc1 (centres undefined),0%,2%,-4%
O=C(NCCc1ccccc1Cl)c1ccc(Cn2c(=O)c3cccn3c3cccnc32)cc1,10µM*,·,?
O=C(COC(=O)c1cc2ccccc2o1)c1ccccc1,-3%,13µM*,13%
CC(=O)c1cccc(NC(=O)Nc2ccc(C(=O)N3CCCC3)cc2)c1,?,2.5µM*,?
Cc1cc(/C=C2/C(=O)NN(c3ccccc3)C2=O)c(C)n1-c1cccc(O)c1,·,·,13µM*
CN1C(=O)CSc2ccc(NC(=O)N3CCOCC3)cc21,-9%,-2%,-4%
COc1ccc(CNc2nc3c(-c4cccc(F)c4)nnn3c3ccccc23)cc1,?,·,13µM*
SMILES,p53ts 32C kill,FLuc inh,p53ts 39C tox
COc1ccc(NC(=O)c2cnc[nH]2)cc1,7.9µM*,·,13µM*
CCC(Cc1ccccc1)NC(=O)Cn1ncc2c3ccccc3n(Cc3ccc(F)cc3)c2c1=O (centres undefined),?,·,10µM*
COc1ccc(Cn2nnc3c(=O)[nH]c(C4CCCN(C(=O)c5ccc(C)cc5)C4)nc32)cc1 (centres undefined),2%,·,-17%
CCN(CC)C(=O)c1csc(Nc2ccc(C)cc2)n1,1%,-2%,-11%
COc1ccc(OCCCC(=O)Nc2ccc3c(c2)OCCO3)cc1,-1%,-1%,5%
Fc1ccc(Nc2c(-c3ccccn3)nc3ccc(Cl)cn23)cc1,-4%,·,-19%
Cc1ccc2nc(/C(C#N)=C/c3ccc(-c4cccc(Cl)c4)o3)[nH]c2c1,?,·,4µM*
CN(Cc1ccccc1)C(=O)c1ccc(CSc2nc3cccnc3n2Cc2ccccc2)cc1,12%,·,·
